Compound activity from PubChem.
These entries were drawn from the full list.
aSyn 5UTR act: Activators via SNCA 5'UTR binding, MLPCN; alpha-synuclein 5'UTR reporter, activators screen; activity score, % (tested at 7.5 µM), hits read low; actives 7.1% (n = 300,000); AID 1814, 2009; in the data active = activity score below about -60%
* hit, by the source's call.

SMILES	aSyn 5UTR act
COc1cc(/C=N/NC(=O)c2cc(-c3cccn3C)n[nH]2)cc(OC)c1OC	-71*
CC1(C)CC(=O)c2sc(NC(=O)C(C)(C)C)nc2C1	-184*
CCn1c(C)csc1=NC(=O)c1ccccc1	-112*
O=C(OCc1nc2ccccc2s1)C1CCN(C2=NS(=O)(=O)c3ccccc32)CC1	-98*
CCCCOc1ccc(-n2nc(C)cc2C)nn1	-72*
COc1ccc2nc(NC(=O)CSc3nc(SC)ns3)sc2c1	-110*
C/C(=C\C(=O)Nc1nccs1)c1ccccc1	-197*
COc1ccc(CC(=O)O/N=C(\N)c2ccccn2)cc1	-76*
CCC(=O)Nc1cccc(C(=O)OCC(=O)c2ccccc2Cl)c1	-171*
O=C(c1ccccc1)c1nn(-c2ccc(Cl)cc2)c(=O)cc1C(F)(F)F	-219*
COc1ccccc1NC(=O)Nc1nnc(C(C)C)s1	-81*
N/C(=N\OC(=O)c1ccccc1)c1ccncc1	-122*
Cc1ccccc1NC(=O)c1nnn(-c2ccc3c(c2)OCCO3)c1N	-135*
CN(C)CCCN(C(=O)c1ccc(S(=O)(=O)N2CCc3ccccc32)cc1)c1nc2ccc(Cl)cc2s1	58
COC(=O)c1ccc(NC(=O)Nc2ccc3c(c2)OCO3)cc1	-66*
O=C(CSc1ccccn1)c1ccc(F)cc1	-130*
COc1ccc(OCCCSc2ncccn2)cc1	-168*
Cc1ccccc1Nc1nc(N)nc(CSc2nnnn2C)n1	-109*
Cc1ccc2nc3ccc(N4CCN(C)CC4)nn3c(=O)c2c1	-137*
COc1ccc(-c2cn3cc(C)ccc3n2)cc1F	77
O=c1c2ccccc2cnn1CCOc1ccccc1	72
COc1cc(C2=NOC(C(=O)NCc3ccc(F)cc3)C2)cc(OC)c1OC (stereo unspecified)	77
Cc1[nH]c2ccccc2c1C(=O)CSc1ccccc1	-86*
Cc1cccc(Nc2nc(-c3sc(C)nc3C)cs2)c1	-149*
COCC(=O)Nc1nnc(-c2cccs2)s1	-70*
SMILES	aSyn 5UTR act
O=C(NC(NC(=S)N1CCOCC1)C(Cl)(Cl)Cl)c1ccc(Cl)cc1 (stereo unspecified)	66
COc1ccccc1Oc1ccc(-c2cnc3ccccc3n2)cc1[N+](=O)[O-]	-74*
CCCOc1ccccc1C1CC(=O)Nc2cc3c(cc21)OCCO3 (stereo unspecified)	103
O=C(Nc1nccs1)c1ncc(Cl)c(Cl)c1Cl	-76*
CCN(CC)S(=O)(=O)c1cccc(NC(=O)c2cc3ccccc3o2)c1	-126*
c1ccc(/N=C2\N=C(Nc3ccccn3)c3ccccc32)nc1	57
CC(=O)c1cccc(NC(=O)c2ccc3c(c2)OCO3)c1	-128*
O=C(Nc1ccc2c(c1)ncn2-c1ccccc1)c1ccco1	-131*
CCCC#Cc1ccc2c(c1)COc1c3ccccc3nn1-2	-76*
COC(=O)c1sc(NC(=O)COc2ccccc2)nc1C	-142*
COc1ccc(-c2csc(Nc3ccc(C)cn3)n2)cc1	-180*
COCCCC1CCN(C(=O)C2CCC(=O)N(CCc3ccccc3)C2)CC1 (stereo unspecified)	-74*
Cc1cccc(NC(=O)c2cccs2)n1	-116*
Cc1ccc(S(=O)(=O)N(C)CC(=O)N/N=C/c2ccc(C)o2)cc1	46
O=C(Nc1nc2ccccc2s1)c1cccc(S(=O)(=O)N2CCc3ccccc32)c1	-64*
CN(/N=C/c1ccncc1)c1cnc2ccccc2n1	-206*
c1ccc2c(NCCc3c[nH]c4ccccc34)c3ccccc3nc2c1	-549*
Clc1ccc(-c2n[nH]c3c2CCCC3)cc1	-70*
Cc1ccc(-c2noc(-c3ccno3)n2)cc1	-126*
Cc1ccc(Nc2nc(N)nc(CSc3nccn3C)n2)c(C)c1	-101*
CCN(CC)CCCNc1nc2cc(OC)c(OC)cc2c2nc(-c3cccnc3)nn12	-79*
O=C(Nc1ccc2c(c1)OCCO2)c1cccc(C(=O)Nc2ccc3c(c2)OCCO3)c1	-148*
Cc1ccc(CNC(=O)C2(S(=O)(=O)c3ccccc3)CC=CC2)cc1	-114*
[O-]/C(=C(\C(=S)Nc1cccc2ccccc12)[n+]1ccccc1)c1ccc(Cl)s1	-63*
O=C(Cc1cccc2ccccc12)Nc1ccc(-c2cc3ccccc3oc2=O)cc1	65
SMILES	aSyn 5UTR act
COc1ccc(OCc2cc(C(=O)N3CCCCCC3)no2)c(Cl)c1	-90*
CCCS(=O)(=O)c1nc(S(=O)(=O)c2ccc(C)cc2)c(N2CCC(C(N)=O)CC2)s1	-75*
NC(=O)c1ccccc1NC(=O)/C=C/c1cccc(Cl)c1	-133*
CCN(CC)C(=O)CCc1nnc(Cc2cccc(C(F)(F)F)c2)o1	-177*
Cc1ccc(Oc2ncc(CN3CCOCC3)s2)cc1	-78*
COc1cccc(Cn2c(=O)oc3ccccc32)c1	-77*
COc1ccc(C(=O)Nc2nc3ccccc3c(=O)[nH]2)cc1	-127*
Cc1ccc2oc(=O)c(/C=C(\O)c3cccs3)nc2c1	-148*
C=C(C(=O)c1ccccc1)C(C)C(=C)C(=O)c1ccccc1	-149*
O=C(Nc1nc2ccccc2n1CCN1CCOCC1)c1cn(-c2ccccc2)nc1-c1ccccc1	83
O=C(Nc1ccccc1)N1CCc2ccccc21	-117*
O=C(/C=C/c1ccccc1Cl)Nn1cnc2ccccc2c1=O	-137*
O=C(Nc1cccc(-c2ccc(N3CCOCC3)nn2)c1)c1ccccc1Cl	-110*
CC1CCN(c2ccc(NC(=S)NC(=O)c3ccco3)cc2)CC1	-132*
COc1ccc(C(=O)Nc2cc(Cl)ccc2OC(=O)c2ccc(OC)cc2)cc1	-158*
Brc1ccc(-n2cnc(-c3ccccc3)c2)cc1	-136*
Brc1ccccc1/C=N/Nc1ccccn1	-131*
Cn1c(-c2ccc3c(c2)OCO3)cnc1NCc1ccccc1Cl	-95*
CCN(CC)C(=O)Cn1cc(S(=O)(=O)CC(=O)Nc2ccc3c(c2)OCCO3)c2ccccc21	-82*
O=C1CN(C(=S)NC(=O)c2ccc(-c3ccccc3)cc2)CCN1	-79*
Fc1cccc(NCCc2c[nH]c3ccccc23)n1	-101*
CCOc1ccc2cc(C(=O)c3ccccc3)c(=O)oc2c1	-161*
COc1cc(/C=N/NC(=O)c2cccs2)ccc1OCc1ccccc1	-105*
Cn1c(=S)[nH]c2sc3c(c2c1=O)CCC(C(C)(C)C)C3 (stereo unspecified)	-87*
Cc1cccc(NC(=S)N/C(=N/S(=O)(=O)c2ccccc2)c2ccccc2)c1	-103*
SMILES	aSyn 5UTR act
Cc1cc(C)nc(SC2=CS(=O)(=O)c3ccccc32)n1	-120*
CCCOc1ccc(-c2nc(OC)c3ccccc3n2)cc1	-85*
Cc1ccc(C(=O)C2Oc3ccccc3C3CC(c4ccc(C)cc4)=NN23)cc1 (stereo unspecified)	-82*
O=c1c2c(nc3c(-c4ccc(Cl)cc4)c[nH]n13)CCCC2	66
CCOC(=O)c1[nH]c(C)c(C(=O)N2CCc3ccccc32)c1C	90
Cc1ccc2nc(NC(=O)c3ccc4c(c3)OCO4)sc2c1	-130*
S=C(N/N=C/c1ccc(Cl)cc1)N1CCOCC1	-69*
Oc1c(C(Nc2nc3ccccc3s2)c2ccco2)ccc2cccnc12 (stereo unspecified)	66
O=C(COc1cc(Cl)ccc1Cl)Nc1ccc2c(c1)CCC2	-64*
CCCCN(CCCC)S(=O)(=O)c1ccc(C(=O)Nc2nnc(COC)o2)cc1	62
COc1ccc2oc(C)c(C(=O)c3ccc(C)cc3)c2c1	-86*
Nc1cc(Cl)nc(N/N=C/c2c(O)ccc3ccccc23)n1	-162*
O=C(NC(=S)Nc1ccccn1)c1ccco1	-173*
COc1ccc(-c2ccc3sc4ccccc4c(=O)c3c2)cn1	-81*
